# Measurements published in PubChem BioAssay AID1159580 (chemical genetic matrix, 2015).
# About 2,000 (36%) of roughly 5,500 compounds were called active. About 18% were inconclusive and are not listed. The list shows a part of the results. A number with no mark means an inactive call. Cut-off read from the data, not from the text of the source: active = normalized growth mostly below about 0.91 (no sharp cut-off); inconclusive = no clear call, values can overlap the other calls; inactive = mostly above about 0.92.
# Test: chemical genetic growth profiling, strain panel (AID 1159580);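 note: tested at 20 µM; growth read once vehicle control cultures reached saturation at 30 °C; 1 = growth at the plate median or of vehicle wells; lower values mean less growth of the strain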
# Details: S. cerevisiae deletion strains, growth OD
smiles,measurement,setting,value
CC(=O)O[C@H]1CC[C@@]2(C)C(=CCC3C2CC[C@]2(C)C(=O)CCC32)C1 (stereo partly drawn),normalized growth,"locus YAL013W, strain DEP1, active compounds read low",0.775 (active)
same,normalized growth,"locus YAL021C, strain ccr4, active compounds read low",0.877 (active)
same,normalized growth,"locus YAL026C, strain drs2, active compounds read low",0.6 (active)
same,normalized growth,"locus YAL030W, strain snc1, active compounds read low",1.02
same,normalized growth,"locus YBL061C, strain skt5, active compounds read low",1.02
same,normalized growth,"locus YBR009C, strain hhf1, active compounds read low",0.908
same,normalized growth,"locus YBR021W, strain FUR4, active compounds read low",0.833 (active)
same,normalized growth,"locus YBR023C, strain chs3, active compounds read low",0.961
same,normalized growth,"locus YBR171W, strain sec66, active compounds read low",1.02
same,normalized growth,"locus YBR229C, strain ROT2, active compounds read low",1
same,normalized growth,"locus YBR231C, strain swc5, active compounds read low",1.04
same,normalized growth,"locus YBR279W, strain paf1, active compounds read low",0.975
same,normalized growth,"locus YCL011C, strain gbp2, active compounds read low",0.912
same,normalized growth,"locus YCL016C, strain dcc1, active compounds read low",0.917
same,normalized growth,"locus YCL029C, strain bik1, active compounds read low",0.895 (active)
same,normalized growth,"locus YCL069W, strain vba3, active compounds read low",0.951
same,normalized growth,"locus YCR088W, strain abp1, active compounds read low",1.05
same,normalized growth,"locus YDL005C, strain med2, active compounds read low",1.02
same,normalized growth,"locus YDL035C, strain GPR1, active compounds read low",0.686 (active)
same,normalized growth,"locus YDL040C, strain nat1, active compounds read low",1.03
same,normalized growth,"locus YDL074C, strain BRE1, active compounds read low",0.612 (active)
same,normalized growth,"locus YDL101C, strain DUN1, active compounds read low",0.981
same,normalized growth,"locus YDL185W, strain tfp1, active compounds read low",1.01
same,normalized growth,"locus YDL192W, strain arf1, active compounds read low",1.01
same,normalized growth,"locus YDR001C, strain nth1, active compounds read low",1.04
same,normalized growth,"locus YDR069C, strain doa4, active compounds read low",1.02
same,normalized growth,"locus YDR101C, strain arx1, active compounds read low",0.932
same,normalized growth,"locus YDR137W, strain rgp1, active compounds read low",0.568 (active)
same,normalized growth,"locus YDR159W, strain sac3, active compounds read low",1.01
same,normalized growth,"locus YDR162C, strain NBP2, active compounds read low",0.596 (active)
same,normalized growth,"locus YDR195W, strain ref2",1.3 [resistant] (active)
same,normalized growth,"locus YDR297W, strain sur2, active compounds read low",0.99
same,normalized growth,"locus YDR318W, strain mcm21, active compounds read low",0.844 (active)
same,normalized growth,"locus YDR334W, strain swr1, active compounds read low",1.06
same,normalized growth,"locus YDR335W, strain msn5, active compounds read low",0.937
same,normalized growth,"locus YDR388W, active compounds read low",1.02
same,normalized growth,"locus YDR392W, strain spt3, active compounds read low",0.43 (active)
same,normalized growth,"locus YDR502C, strain sam2, active compounds read low",0.843 (active)
same,normalized growth,"locus YEL003W, strain gim4, active compounds read low",0.942
same,normalized growth,"locus YEL037C, strain rad23, active compounds read low",0.994
same,normalized growth,"locus YEL061C, strain CIN8 (second series), active compounds read low",1.02
same,normalized growth,"locus YEL061C, strain CIN8, active compounds read low",0.928
same,normalized growth,"locus YER015W, strain faa2, active compounds read low",0.948
same,normalized growth,"locus YER016W, strain bim1, active compounds read low",1.02
same,normalized growth,"locus YER110C, active compounds read low",1.03
same,normalized growth,"locus YER111C, strain swi4, active compounds read low",1.03
same,normalized growth,"locus YER155C, strain BEM2 (second series), active compounds read low",0.991
same,normalized growth,"locus YER155C, strain BEM2, active compounds read low",0.752 (active)
same,normalized growth,"locus YER167W, strain BCK2, active compounds read low",0.892 (active)
same,normalized growth,"locus YFR010W, strain ubp6, active compounds read low",0.96
same,normalized growth,"locus YGL078C, strain dbp3, active compounds read low",0.979
same,normalized growth,"locus YGL086W, strain mad1, active compounds read low",0.884 (active)
same,normalized growth,"locus YGL167C, strain pmr1, active compounds read low",1.02
same,normalized growth,"locus YGL173C, strain kem1, active compounds read low",1
same,normalized growth,"locus YGL227W, strain vid30, active compounds read low",1.04
same,normalized growth,"locus YGL240W, strain doc1, active compounds read low",1.02
same,normalized growth,"locus YGL248W, strain PDE1, active compounds read low",0.721 (active)
same,normalized growth,"locus YGL253W, strain hxk2, active compounds read low",0.939
same,normalized growth,"locus YGR135W, strain pre9, active compounds read low",0.884 (active)
same,normalized growth,"locus YGR229C, strain SMI1, active compounds read low",0.813
same,normalized growth,"locus YGR252W, strain gcn5, active compounds read low",0.81
same,normalized growth,"locus YHR013C, strain ard1, active compounds read low",0.966
same,normalized growth,"locus YHR027C, strain rpn1, active compounds read low",1.02
same,normalized growth,"locus YHR030C, strain SLT2, active compounds read low",0.779 (active)
same,normalized growth,"locus YHR079C, strain IRE1 (second series), active compounds read low",0.962
same,normalized growth,"locus YHR094C, strain hxt1, active compounds read low",1.04
same,normalized growth,"locus YHR129C, strain ARP1, active compounds read low",0.788 (active)
same,normalized growth,"locus YHR142W, strain chs7, active compounds read low",0.877
same,normalized growth,"locus YHR200W, strain rpn10, active compounds read low",0.961
same,normalized growth,"locus YIL066C, strain RNR3, active compounds read low",0.812 (active)
same,normalized growth,"locus YIL073C, strain SPO22, active compounds read low",0.679
same,normalized growth,"locus YIL125W, strain kgd1, active compounds read low",1
same,normalized growth,"locus YIR030C, strain dcg1, active compounds read low",1.02
same,normalized growth,"locus YJL092W, strain hpr5, active compounds read low",1
same,normalized growth,"locus YJL095W, strain BCK1 (second series), active compounds read low",1.01
same,normalized growth,"locus YJL095W, strain BCK1, active compounds read low",0.433 (active)
same,normalized growth,"locus YJL115W, strain asf1, active compounds read low",1.05
same,normalized growth,"locus YJL129C, strain trk1, active compounds read low",0.939
same,normalized growth,"locus YJL134W, strain LCB3, active compounds read low",1.02
same,normalized growth,"locus YJL154C, strain vps35, active compounds read low",1.03
same,normalized growth,"locus YJL164C, strain tpk1, active compounds read low",0.906 (active)
same,normalized growth,"locus YJL166W, strain qcr8, active compounds read low",0.903
same,normalized growth,"locus YJL168C, strain set2, active compounds read low",1.02
same,normalized growth,"locus YJL187C, strain SWE1 (second series), active compounds read low",0.887
same,normalized growth,"locus YJR043C, strain POL32, active compounds read low",0.857
same,normalized growth,"locus YJR075W, strain HOC1, active compounds read low",0.887
same,normalized growth,"locus YKL009W, strain mrt4, active compounds read low",0.938
same,normalized growth,"locus YKL068W, active compounds read low",1.03
same,normalized growth,"locus YKL085W, strain MDH1 (second series), active compounds read low",0.964
same,normalized growth,"locus YKL085W, strain MDH1, active compounds read low",0.964
same,normalized growth,"locus YKL160W, strain elf1, active compounds read low",0.906
same,normalized growth,"locus YKL190W, strain CNB1, active compounds read low",0.945
same,normalized growth,"locus YKR001C, strain vps1, active compounds read low",0.961
same,normalized growth,"locus YKR026C, strain gcn3, active compounds read low",1.05
same,normalized growth,"locus YKR091W, strain srl3, active compounds read low",1.03
same,normalized growth,"locus YLL001W, strain dnm1, active compounds read low",0.918
same,normalized growth,"locus YLL026W, active compounds read low",1.02
same,normalized growth,"locus YLL041C, strain sdh2, active compounds read low",1.03
same,normalized growth,"locus YLR027C, strain aat2, active compounds read low",0.954
same,normalized growth,"locus YLR039C, strain RIC1, active compounds read low",0.403 (active)
same,normalized growth,"locus YLR058C, strain SHM2, active compounds read low",0.892
same,normalized growth,"locus YLR102C, strain apc9, active compounds read low",1.04
same,normalized growth,"locus YLR221C, strain rsa3, active compounds read low",0.966
same,normalized growth,"locus YLR258W, strain gsy2, active compounds read low",0.952
same,normalized growth,"locus YLR262C, strain YPT6 (second series), active compounds read low",0.514 (active)
same,normalized growth,"locus YLR262C, strain YPT6, active compounds read low",0.413 (active)
same,normalized growth,"locus YLR268W, strain sec22, active compounds read low",0.887
same,normalized growth,"locus YLR320W, strain mms22, active compounds read low",0.846 (active)
same,normalized growth,"locus YLR330W, strain CHS5, active compounds read low",0.814 (active)
same,normalized growth,"locus YLR342W, strain FKS1 (second series), active compounds read low",0.742 (active)
same,normalized growth,"locus YLR342W, strain FKS1, active compounds read low",0.976
same,normalized growth,"locus YLR357W, strain rsc2, active compounds read low",1.1
same,normalized growth,"locus YLR370C, strain arc18, active compounds read low",1.01
same,normalized growth,"locus YLR371W, strain rom2, active compounds read low",1.02
same,normalized growth,"locus YLR384C, strain iki3, active compounds read low",1.03
same,normalized growth,"locus YLR418C, strain cdc73, active compounds read low",0.698 (active)
same,normalized growth,"locus YML016C, strain PPZ1, active compounds read low",0.947
same,normalized growth,"locus YML032C, strain rad52, active compounds read low",0.866 (active)
same,normalized growth,"locus YML120C, strain ndi1, active compounds read low",0.928
same,normalized growth,"locus YML124C, strain tub3, active compounds read low",1.03
same,normalized growth,"locus YMR058W, strain fet3, active compounds read low",0.988
same,normalized growth,"locus YMR078C, strain ctf18, active compounds read low",1.01
same,normalized growth,"locus YMR125W, strain sto1, active compounds read low",1.05
same,normalized growth,"locus YMR129W, active compounds read low",1.03
same,normalized growth,"locus YMR205C, strain PFK2, active compounds read low",0.876
same,normalized growth,"locus YMR223W, strain ubp8, active compounds read low",0.878 (active)
same,normalized growth,"locus YMR231W, strain pep5, active compounds read low",1.01
same,normalized growth,"locus YMR263W, strain SAP30, active compounds read low",0.943
same,normalized growth,"locus YMR307W, strain GAS1, active compounds read low",0.865
same,normalized growth,"locus YNL067W, strain RPL9B, active compounds read low",0.887
same,normalized growth,"locus YNL071W, strain lat1, active compounds read low",0.758 (active)
same,normalized growth,"locus YNL209W, strain ssb2, active compounds read low",0.942
same,normalized growth,"locus YNL233W, strain BNI4, active compounds read low",0.724 (active)
same,normalized growth,"locus YNL248C, strain rpa49, active compounds read low",0.98
same,normalized growth,"locus YNL250W, strain rad50, active compounds read low",0.914
same,normalized growth,"locus YNL271C, strain bni1, active compounds read low",0.965
same,normalized growth,"locus YNL298W, strain CLA4, active compounds read low",0.859 (active)
same,normalized growth,"locus YNL307C, strain MCK1, active compounds read low",0.516 (active)
same,normalized growth,"locus YNL322C, strain KRE1 (second series), active compounds read low",1.04
same,normalized growth,"locus YNR049C, strain mso1, active compounds read low",1.04
same,normalized growth,"locus YNR052C, strain pop2, active compounds read low",0.85 (active)
same,normalized growth,"locus YOL012C, strain htz1",1.72
same,normalized growth,"locus YOL147C, strain pex11, active compounds read low",0.92 (active)
same,normalized growth,"locus YOR001W, strain rrp6, active compounds read low",0.969
same,normalized growth,"locus YOR061W, strain CKA2, active compounds read low",0.89
same,normalized growth,"locus YOR069W, strain VPS5, active compounds read low",0.988
same,normalized growth,"locus YOR070C, strain gyp1, active compounds read low",0.937
same,normalized growth,"locus YOR080W, strain dia2, active compounds read low",1
same,normalized growth,"locus YOR083W, strain WHI5, active compounds read low",0.903
same,normalized growth,"locus YOR106W, strain vam3, active compounds read low",0.883
same,normalized growth,"locus YOR136W, strain idh2, active compounds read low",0.95
same,normalized growth,"locus YOR144C, strain elg1, active compounds read low",0.989
same,normalized growth,"locus YOR184W, strain ser1, active compounds read low",0.477 (active)
same,normalized growth,"locus YOR265W, strain rbl2, active compounds read low",0.973
same,normalized growth,"locus YOR270C, strain vph1, active compounds read low",1.05
same,normalized growth,"locus YOR290C, strain snf2, active compounds read low",0.881
same,normalized growth,"locus YOR316C, strain cot1, active compounds read low",1.02
same,normalized growth,"locus YPL051W, strain arl3, active compounds read low",0.953
same,normalized growth,"locus YPL055C, strain LGE1, active compounds read low",0.594 (active)
same,normalized growth,"locus YPL078C, strain atp4, active compounds read low",0.891 (active)
same,normalized growth,"locus YPL106C, strain sse1, active compounds read low",1.22 [resistant] (active)
same,normalized growth,"locus YPL240C, strain hsp82, active compounds read low",0.983
same,normalized growth,"locus YPL241C, strain CIN2, active compounds read low",1
same,normalized growth,"locus YPR119W, strain clb2, active compounds read low",1.04
same,normalized growth,"locus YPR141C, strain kar3, active compounds read low",1.04
same,normalized growth,"locus YPR163C, strain tif3, active compounds read low",0.941
same,normalized growth,"locus YPR167C, strain met16, active compounds read low",0.97
same,normalized growth,"strain wtn01, active compounds read low",0.848 (active)
